Source: PubChem BioAssay (EPA / NIEHS)
Results filed as inconclusive are left out. Activity calls are given as the source filed them. Rule for the calls: active = hit-call score of the fitted dose curve at least 0.9, where 1 is the maximum; inconclusive = response in the unintended direction; inactive = score below 0.9.

Molecular target: human Vitamin D Receptor (VDR), VDR (gene 7421) (UniProt P11473)
Assay: ATG_VDR_TRANS: Attagene TRANS-FACTORIAL HepG2 Assay for human Vitamin D Receptor (VDR) (AID 2283022)
Outline: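 HepG2 cells were transiently transfected with multiple GAL4-UAS reporter units, so signal reflects exogenous chimeric receptor-Gal4 activity. After 24 h compound exposure, reporter mRNA was measured by RT-PCR, fluorescent labelling and capillary electrophoresis, fitted for gain of signal versus DMSO.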

Sequence of human Vitamin D Receptor (VDR), VDR (gene 7421) (P11473 whole entry, looked up): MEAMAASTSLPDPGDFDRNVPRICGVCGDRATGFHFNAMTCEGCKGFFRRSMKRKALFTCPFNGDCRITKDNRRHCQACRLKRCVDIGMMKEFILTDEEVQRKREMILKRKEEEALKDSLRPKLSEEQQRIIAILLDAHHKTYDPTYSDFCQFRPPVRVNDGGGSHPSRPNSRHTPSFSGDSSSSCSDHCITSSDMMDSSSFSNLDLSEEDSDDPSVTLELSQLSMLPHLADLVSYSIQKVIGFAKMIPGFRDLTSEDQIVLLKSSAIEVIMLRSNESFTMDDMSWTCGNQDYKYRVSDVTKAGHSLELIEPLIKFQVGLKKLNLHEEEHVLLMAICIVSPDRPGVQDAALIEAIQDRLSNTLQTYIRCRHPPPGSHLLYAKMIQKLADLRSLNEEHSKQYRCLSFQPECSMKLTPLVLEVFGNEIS

outcome, inactive:
O=C1CCCC1
CC1(C)S[C@@H]2[C@H](NC(=O)COc3ccccc3)C(=O)N2[C@H]1C(=O)O
Oc1ccc(Cl)cc1Cc1cc(Cl)ccc1O
C=CC(=O)OCCOC(=O)C=C
NNC(=O)c1cccc(C(=O)NN)c1
O=C(Nc1cccc(C(F)(F)F)c1)c1cc(Br)cc(Br)c1O
O=C1CCC(=O)N1Cl
O=C1Nc2ccccc2C1(c1ccc(O)cc1)c1ccc(O)cc1
Cc1cccc(C(=O)O)c1
CNC(=S)N(C)C
CC(C)(C)C(=O)CCc1ccc(Cl)cc1
CCCCCCCCO[C@@H]1O[C@H](CO)[C@@H](O)[C@H](O)[C@H]1O
O=C(O)c1ccccc1Nc1cccc(C(F)(F)F)c1
O=C(c1ccccc1)C1CCC1
CC1(C)O[C@@H]2C[C@H]3[C@@H]4C[C@H](F)C5=CC(=O)CC[C@]5(C)[C@H]4[C@@H](O)C[C@]3(C)[C@]2(C(=O)CO)O1
CC=CCO
CCCCCCOc1cc(C)c(O)c(C)c1C
Cc1ccc(C(C)c2ccc(C)c(C)c2)cc1C
C=CC(C)(CCC=C(C)C)OC(=O)C(C)C (stereo not given)
CC(CC=O)CCCC(C)(C)O (stereo not given)
O=C(O)CC(C(=O)O)C(CC(=O)O)C(=O)O (stereo not given)
CCCCC(CC)COC(=O)c1ccccc1 (stereo not given)
CCC(C)C=O (stereo not given)
C(=CC=Nc1ccccc1)C=CNc1ccccc1
CCOC(=O)NNc1nncc2ccccc12
